# Data published in PubChem BioAssay.
# Active and inactive are the calls of the source. How the calls were made is not given here.
# Target: Pantothenate synthetase (Mycobacterium tuberculosis (strain ATCC 25618 / H37Rv)) (UniProt P9WIL5)
# Assay: Recombinant Mtb pantothenate synthetase (PanC) inhibitors, coupled enzyme, confirmatory (AID 375);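 further: 0% = full reaction with vehicle and 100% = no enzyme background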
# Conditions: coupled enzyme assay; at 10 µM, stronger effect = higher value
# Pantothenate synthetase (Mycobacterium tuberculosis (strain ATCC 25618 / H37Rv)), sequence (P9WIL5 whole entry, looked up): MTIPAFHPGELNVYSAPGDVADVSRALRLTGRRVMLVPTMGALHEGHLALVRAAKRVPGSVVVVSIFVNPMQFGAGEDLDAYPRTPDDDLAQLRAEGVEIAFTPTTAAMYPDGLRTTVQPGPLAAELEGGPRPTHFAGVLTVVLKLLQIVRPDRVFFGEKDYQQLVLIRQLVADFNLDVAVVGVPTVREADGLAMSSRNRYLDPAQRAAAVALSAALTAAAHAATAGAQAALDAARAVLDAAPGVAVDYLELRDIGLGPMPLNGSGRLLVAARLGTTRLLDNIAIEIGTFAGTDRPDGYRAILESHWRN
row,SMILES,inhibition
1,Cn1c(COc2ccc(Cl)cc2)nnc1SCC(=O)NC1CCCCC1,0% (inactive)
2,COc1ccc(C(=O)COC(=O)CCn2nnc(-c3cccs3)n2)cc1,0% (inactive)
3,Cc1cnc(C(=O)Nc2nnc(C(C)C)s2)cn1,0% (inactive)
4,O=C(CSc1nnc2scc(-c3ccccc3)n12)N1CCN(Cc2ccccc2)CC1,6% (inactive)
5,CCOC(=O)CSc1nc(N)c2c3c(sc2n1)CCCC3,0% (inactive)
6,CCCOc1ccc2ccccc2c1/C=N/n1cnnc1,5% (inactive)
7,c1ccc2c(c1)C(=Nn1cnnc1)c1ccccc1-2,0% (inactive)
8,CCc1cc2ccc(C)cc2nc1SCC(=O)N1CCN(C(=O)c2ccco2)CC1,0% (inactive)
9,CC(=O)Nc1ccc(N=Cc2nc(-c3ccc(C)cc3)oc2O)cc1,0% (inactive)
10,CCn1c(SCC(=O)C(C)(C)C)nnc1-c1cnccn1,0% (inactive)
11,Cc1c(=O)n(OCc2ccccn2)c2ccccc2[n+]1[O-],0% (inactive)
12,CCN(Cc1cc2ccccc2[nH]c1=O)S(=O)(=O)c1ccccc1,0% (inactive)
13,CC(C)C1N=C2c3ccccc3N=C(SCc3cc(=O)n4ccccc4n3)N2C1=O (stereo not given),6% (inactive)
14,Cc1ccc(S(=O)(=O)N2CCN(C(=O)CN3C(=O)NC4(CCOc5ccccc54)C3=O)CC2)cc1 (stereo not given),2% (inactive)
15,COC(=O)c1cnc2c(C(F)(F)F)cccc2c1OC,2% (inactive)
16,CC1(C)Cc2c(C#N)c(SCCC#N)nc(N3CCOCC3)c2CS1,0% (inactive)
17,O=C(CCN1C(=O)c2ccccc2C1=O)Nc1ccc(F)cc1,0% (inactive)
18,CC(=O)c1cccc(NS(=O)(=O)c2ccc3c(c2)oc(=O)n3C)c1,0% (inactive)
19,Cc1cc(C)nc(SCC(=O)Nc2ncc3c(n2)CCCC3=O)n1,0% (inactive)
20,CCOc1ccccc1N(C(=O)Cn1nnnc1-c1ccc(C)o1)C(CC)C(=O)NC(C)(C)C (stereo not given),0% (inactive)

row,SMILES,inhibition
1,CCCN1Cc2cccc(C(=O)NCc3cccs3)c2C1=O,0% (inactive)
2,Cc1cccc(Cc2c(C)nc3nc(SCC(=O)NCc4ccco4)nn3c2C)c1,2% (inactive)
3,CN(C1CCCCC1)S(=O)(=O)c1ccc(S(=O)(=O)N2CCN(CCC#N)CC2)cc1,6% (inactive)
4,COc1ccc2[nH]c(=O)c(CN(Cc3cccs3)S(=O)(=O)c3cccc4nsnc34)cc2c1,0% (inactive)
5,Cc1csc(SCC(=O)NC(=O)NCc2ccccc2)n1,9% (inactive)
6,O=C(CSc1nnnn1C1CCCC1)Nc1cccc(NC(=O)c2ccco2)c1,5% (inactive)
7,CCN(Cc1nc2ccccc2c(=O)[nH]1)Cc1nc2cc(OC)c(OC)cc2c(=O)[nH]1,0% (inactive)
8,CCOC(=O)N1CCN(Cc2nc3c(c(=O)n(C)c(=O)n3C)n2Cc2ccc(F)cc2)CC1,2% (inactive)
9,CCN(CC)S(=O)(=O)N1CCC(C(=O)NC2CCCc3ccccc32)CC1 (stereo not given),0% (inactive)
10,CCn1c(=O)c(C(=O)NCCc2ccccc2)c(O)c2ccccc21,0% (inactive)
11,Cc1ccc(S(=O)(=O)Cn2nnnc2CN(Cc2ccco2)CC2CCCO2)cc1 (stereo not given),3% (inactive)
12,C/C(=N\O)C(=O)NCCCNCCCN(C)C,2% (inactive)
13,CCN1CCN(C(CNC(=O)c2ccc3c(c2)OCO3)c2cccnc2)CC1 (stereo not given),0% (inactive)
14,Cc1ccccc1NC(=O)C1CCN(c2cnccn2)CC1,0% (inactive)
15,CCOC(=O)CSc1nnc(Cn2c(=O)sc3ccccc32)n1C,0% (inactive)
16,COc1ccc(N2CCN(C(=O)Cc3ccc(-n4c(=O)[nH]c5ccccc5c4=O)cc3)CC2)cc1,6% (inactive)
17,Cc1cc(C(=O)OCC(=O)N2c3ccccc3CC2C)c(C)o1 (stereo not given),3% (inactive)
18,C(=C\c1ccccc1)/CSc1nnc(-c2ccccn2)n1Cc1ccco1,5% (inactive)
19,COc1ccc(CCNC(=O)c2cc(C(C)C)on2)cc1OC,1% (inactive)
20,O=C1CCCc2c1nn(-c1ccccc1)[n+]2[O-],0% (inactive)
